# PubChem BioAssay AID624156 (Broad Institute, 2012)
# Out of some 46,000 compounds screened, about 900 (2%) were called active. About 1% were inconclusive and are not listed. No stated cut-off is given here; in the data, active means ROS induction above about 79% (passing the limit was not always enough); inconclusive means no clear call, values can overlap the other calls. The entries come from a sample that favours actives as a whole.
# Test: ROS inducers in U2OS cancer cells, primary screen, cell-based, H2DCF-DA fluorescence (AID 624156);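 further: 0% = DMSO vehicle median and 100% = reference compound median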
# Settings: at 10 µM, hits give high values
row,Structure (SMILES),ROS induction (% of piperlongumine)
1,Cc1noc(C)c1NC(=O)N(C)C[C@@H]1Oc2ccc(NC(=O)Nc3ccc(C(F)(F)F)cc3)cc2C(=O)N([C@H](C)CO)C[C@@H]1C,-6.13% (inactive)
2,C[C@@H]1CCCCO[C@@H](CN(C)Cc2ccncc2)[C@@H](C)CN([C@H](C)CO)C(=O)c2cc(NS(=O)(=O)c3cccs3)ccc2O1,104% (active)
3,COc1ccc(C2NNC(=S)S2)cc1 (configuration not stated),-8.92% (inactive)
4,C[C@H](CO)N1C[C@H](C)[C@H](CN(C)C(=O)Nc2ccc3c(c2)OCO3)Oc2ncc(Br)cc2C1=O,2.65% (inactive)
5,C=CCn1c(SCc2nnc(SCC(=O)c3ccc(Cl)cc3)o2)nnc1-c1ccccc1,-1.34% (inactive)
6,C=CCNC(=O)[C@H]1[C@@H]2C(=O)O[C@@H](c3ccccc3)[C@@H](c3ccccc3)N2[C@@H](c2ccccc2OCCO)[C@]12C(=O)N(C(=O)OCCOC)c1ccc(C#Cc3ccc(OC)cc3)cc12,15.7% (inactive)
7,CC(=NCc1ccc2c(c1)OCO2)C1=C(O)c2ccccc2C1=O,3.64% (inactive)
8,CCOC(=O)/C(C#N)=c1/s/c(=C2/C=Cc3ccccc3N2CC)c(=O)n1CC,23.1% (inactive)
9,CC(=O)Nc1ccc(Nc2c3c4c(cccc4[nH]c2=O)C(=O)c2ccccc2-3)cc1,105% (active)
10,O=C(N/N=C/c1cc(F)ccc1O)c1ccccc1O,-13.6% (inactive)
11,C[C@@H]1CN([C@@H](C)CO)C(=O)Cc2cc(NC(=O)Cn3cnnn3)ccc2O[C@@H]1CN(C)S(=O)(=O)c1cn(C)cn1,4.76% (inactive)
12,C[C@@H]1CN([C@H](C)CO)C(=O)c2cccc(NC(=O)c3nc4ccccc4s3)c2O[C@H]1CN(C)Cc1ccccc1,10.3% (inactive)
13,Cc1ccc2c(Sc3ccc(Cl)cc3)c(C(=O)NC3CCCC3)[nH]c2c1,-12.5% (inactive)
14,CCN(Cc1ccccc1)S(=O)(=O)c1cc(Cl)ccc1Cl,29.9% (inactive)
15,C[C@@H]1CN([C@@H](C)CO)C(=O)c2cccc(NC(=O)C3CC3)c2O[C@@H]1CN(C)Cc1ccccc1,-2.71% (inactive)
16,O=C1O[C@@H](c2ccccc2)[C@@H](c2ccccc2)N2[C@@H](c3ccc(OCCO)cc3)[C@]3(C(=O)Nc4ccc(C#CCCO)cc43)[C@@H](C(=O)O)[C@H]12,0.895% (inactive)
17,Cc1ccccc1NC(=O)NC(=O)CC#N,-16.4% (inactive)
18,C[C@@H]1CN([C@H](C)CO)C(=O)Cc2cc(NC(=O)Nc3ccccc3)ccc2O[C@@H]1CN(C)Cc1ccc(C(F)(F)F)cc1,23.2% (inactive)
19,CC(=O)Nc1ccc(NC(=O)COc2ccccc2C(=O)Nc2cccc(Cl)c2Cl)cc1,-10% (inactive)
20,COC(=O)c1c(C)nc(C)c(C(=O)OC)c1-c1csc(S(=O)(=O)/N=C/N(C)C)c1,-10.2% (inactive)
21,CN(C)c1ccc(/C=C(\C#N)S(=O)(=O)c2ccccc2)cc1C#N,-4.92% (inactive)
22,C[C@@H]1CN([C@@H](C)CO)C(=O)c2cc(NC(=O)C3CC3)ccc2O[C@H]1CN(C)C,-0.632% (inactive)
23,O=C(Nc1ccc(-n2nncc2-c2ccccc2)cc1)c1ccc(S(=O)(=O)N2CCCCC2)cc1,51.9% (inactive)
24,CCN(CC)c1nc(C#N)nc(OC)n1,55.7% (inactive)

row,Structure (SMILES),ROS induction (% of piperlongumine)
1,COc1ccccc1N(CC(=O)Nc1ccc(C(F)(F)F)cc1)S(C)(=O)=O,4.82% (inactive)
2,CCC/C=C/C(=O)OC1C(O)C23C(O)OC4(CCC5C6(C)CCC(OC7OC(C(=O)O)C(O)C(OC8OC(CO)C(O)C(O)C8OC8OC(C)C(O)C(O)C8OC8OCC(O)C(O)C8O)C7OC7OC(CO)C(O)C(O)C7O)C(C)(C)C6CCC5(C)C4(C)CC2OC(C)=O)C3CC1(C)C (configuration not stated),-31.6% (inactive)
3,N#Cc1c(SCC(=O)Nc2ccccc2)ncc2cc3ccccc3nc12,192% (active)
4,CCOC(=O)C1CCN(C(=O)CN2C(=O)c3ccccc3C2=O)CC1,-6.98% (inactive)
5,COC(=O)C(CC#Cc1ccc2c(c1)[C@]1(C(=O)N2)[C@H](c2ccccc2OCCO)N2[C@H](c3ccccc3)[C@H](c3ccccc3)OC(=O)[C@H]2[C@@H]1C(N)=O)C(=O)OC,447% (active)
6,COc1cccc(CNS(=O)(=O)c2ccc3[nH]c(=O)ccc3c2)c1,-8.9% (inactive)
7,c1ccc(Cc2nc3c4c5c(sc4ncn3n2)CCCC5)cc1,20.6% (inactive)
8,C[C@H](CO)N1C[C@H](C)[C@@H](CN(C)Cc2ccc(C(=O)Nc3ccccc3N)cc2)Oc2c(NC(=O)C3CC3)cccc2C1=O,101% (active)
9,COc1ccc(CN(C)C[C@H]2Oc3ccc(NC(=O)Cc4ccccc4)cc3CC(=O)N([C@@H](C)CO)C[C@@H]2C)cc1,65.1% (inactive)
10,CCc1ccc(OCC(N)=O)cc1,18.8% (inactive)
11,C=C1C(=O)O[C@@H]2[C@H]3C(CO)=CC(=O)C3=C(C)C[C@H](OC(=O)Cc3ccc(O)cc3)[C@@H]12,205% (active)
12,O=C(CCCCC(=O)N/N=C/c1ccc[nH]1)NO,-11.8% (inactive)
13,COC(=O)/C=C1\SC(=NC(=O)c2ccc(F)cc2)NC1=O,1.03% (inactive)
14,COC(=O)C(CC#Cc1ccc2c(c1)[C@]1(C(=O)N2)[C@H](c2ccc(O)cc2)N2[C@H](c3ccccc3)[C@H](c3ccccc3)OC(=O)[C@H]2[C@@H]1C(=O)NC[C@H](O)c1ccccc1)C(=O)OC,16.4% (inactive)
15,CC(C)(C)NC(=S)N1CCn2cccc2C1c1ccccc1F (configuration not stated),2.09% (inactive)
16,O=C1O[C@@H](c2ccccc2)[C@@H](c2ccccc2)N2[C@@H](c3ccccc3OCCO)[C@]3(C(=O)Nc4ccccc43)[C@@H](C(=O)N3CCCCCCC3)[C@H]12,108% (active)
17,CCC(=O)Nc1ccccc1C(=O)Nc1ccccc1,10.3% (inactive)
18,COc1cc2c(cc1NC(=O)CCC1CCCCC1)oc1ccccc12,-18.8% (inactive)
19,CO[C@H]1O[C@H](CO)[C@@H](OC(=O)Nc2ccccc2-c2ccccc2)[C@H](OC(=O)Nc2ccccc2)[C@H]1OC(=O)Nc1ccccc1,132% (active)
20,C[C@@H]1CN([C@H](C)CO)C(=O)c2cc(NC(=O)Nc3ccc(C(F)(F)F)cc3)ccc2O[C@H]1CN(C)C(=O)Nc1ccccc1,23.2% (inactive)
21,C[C@H]1CN([C@@H](C)CO)C(=O)c2cc(NC(=O)Nc3ccccc3)ccc2O[C@@H]1CN(C)C(=O)Nc1ccccc1,-12.6% (inactive)
22,CC1=C(C(=O)OC(C)C)C(c2cn(-c3ccccc3)nc2-c2ccc(OC(C)C)cc2)NC(=O)N1 (configuration not stated),-3.28% (inactive)
23,CCCNC(=O)Cn1c(=O)c2cccn2c2ccccc21,-9.02% (inactive)
